Screening results as filed in PubChem.
A selection: hits, their analogues and other compounds. The true share with any hit is near 20%.
Shiga toxin inh: Shiga toxin inhibition | actives 9.2% (n = 290,000) | Vero cells, Shiga toxin protein synthesis inhibition reporter | inhibition, % at 38.7 µM; in the data active means inhibition mostly above about 28%, no sharp cut-off; inactive means mostly below about 43%; further: 0% is about no effect
HCMV antiviral: human cytomegalovirus inhibition | HFF cells, HCMV-luciferase reporter, 72 h; active compounds read low | actives 4.5% (n = 410,000) | activity change, negative = inhibition, % at 57.5 µM | AID 1259415; in the data active means activity change below about -60%; inconclusive means no clear call, values can overlap the other calls; inactive means above about -39%; further: on the % scale 0 is the no-effect control and ±100 the full control effect
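Two compound doses tested in HFFs infected with HCMV-luciferase, MOI 1 PFU/cell, 72 h at 37C. Lysate luminescence read with OneGlo; data normalized against buffer-only and 10uM Salinomycin inhibitor controls.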
CHX counter: affects cycloheximide protein synthesis inhibition readout, counter-screen; actives 12% (n = 300,000); cell reporter, cycloheximide protein synthesis inhibition counterscreen; AID 2314; max response, %; in the data active means max response mostly above about 13%, no sharp cut-off; inactive means mostly below about 14%; further: read at 38.3 µM for the half of the compounds with a filed dose; 0% is about no effect
Pf growth 96h: P. falciparum growth inhibition at 96 hour, primary screen for plastid delayed-death inhibitors | P. falciparum luciferase reporter growth, 96 h | Potency, µM (titrated, usually from 28.7 µM), inactives show at the top dose activity change, negative = inhibition, most hits filed as inhibitors | actives 6.9% (n = 320,000) | AID 504834; further: potency means the concentration at half of the fitted maximal effect; on the % scale 0 is the no-effect control and ±100 the full control effect
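P. falciparum expressing integrated firefly luciferase, in erythrocytes at 2% hematocrit, 0.05% parasitemia, incubated with compounds 96 h at 37 C, 5% CO2. Growth inhibition read as loss of luminescence; two-generation exposure targets delayed-death apicoplast inhibitors.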
Pf growth 48h: P. falciparum growth inhibition at 48 hours (one generation); P. falciparum luciferase growth in erythrocytes, 48 h; Potency, µM (top dose mostly 28.7 µM), without a hit: top-dose activity change, negative = inhibition, most hits filed as inhibitors; actives 5.9% (n = 310,000); AID 504832; further: potency means the concentration at half of the fitted maximal effect; on the % scale 0 is the no-effect control and ±100 the full control effect
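Erythrocytes infected with P. falciparum carrying an integrated firefly luciferase reporter (2% hematocrit, 0.1% parasitemia final) were exposed to compounds in RPMI 1640 with 0.5% Albumax at 37 C, 5% CO2. Growth inhibition was scored as reduced luminescence.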
Active calls of the source: *; ? = inconclusive; · = no result given. Unless noted, the call rests on the fitted dose curve; in most records, active means well fitted inhibition curve with a large enough effect; inconclusive means small, poorly fitted or top-dose-only effect, or another doubt; inactive means no such curve, though single readings can be large or run the other way.

SMILES | Shiga toxin inh | HCMV antiviral | CHX counter | Pf growth 96h | Pf growth 48h
O=C(NCCc1ccc(Cl)cc1)c1nc(-c2cccc(F)c2)n2c1CCCCC2 | · | -8 | · | · | ·
CC1(C)CC(=O)C(C=Nc2ccc(N)cc2)=C(O)C1 | 81* | 23 | 40* | 53% | 122%
c1cc2c(cc1-c1csc(NNC3=NCCCCC3)n1)OCCO2 | 55* | -4 | 37* | ? | ?
CC(=O)N1c2ccc(S(=O)(=O)NCCC(=O)Nc3ccc(OC(F)(F)F)cc3)cc2CC1C (stereo not drawn) | -4 | -24 | 12 | 18% | 2%
Cc1ccc(C(=O)NCc2ccccc2)c(F)c1F | 65* | 10 | 14 | 18% | 13%
O=S(=O)(c1ccccc1)c1ncc(C(F)(F)F)cc1Cl | 16 | -30 | 17 | ? | 10µM*
CCOc1ccc(-c2cccc(NS(=O)(=O)c3ccc(Cl)s3)c2)nn1 | · | 18 | · | · | ·
O=C1C(=O)N(c2cccc(Cl)c2)C(c2ccccc2[N+](=O)[O-])/C1=C(\O)c1ccccc1 (stereo not drawn) | 37 | -6 | 19* | 35% | -4%
CCOC(=O)c1c(C)[nH]c(C)c1S(=O)(=O)N(C)CC(=O)Nc1ccc(OC)cc1 | · | -7 | · | · | ·
CCOC(=O)c1cccc(NC(=O)CSc2nnnn2CC)c1 | 7 | -34 | -3 | -8% | -3%
COc1ccc(NC(=O)c2ccc(COc3ccccc3)o2)cc1 | 24 | -14 | 21* | 83% | 34%
CC(=O)N(Cc1ccccc1)c1nc(-c2ccccc2)cs1 | -2 | 68 | 2 | 15% | -7%
COc1ccccc1N1CCN(C(=O)Nc2cccc(Cl)c2)CC1 | 28 | 5 | 26 | -20% | ·
Cc1nn(-c2ccccc2)c(Cl)c1/C=N/NC(=O)c1ccccc1F | 64* | -3 | 37* | 34% | 27%
Cn1ccnc1SCC(=O)Nc1sccc1C#N | 14 | -7 | 11* | 63% | 18%
Fc1cc(F)cc(Nc2nc(Cl)nc(NC3CCCC3)n2)c1 | · | -6 | · | ? | 1%
Cc1ccc(C)c(NC(=S)NC(NC(=O)Cc2cccc3ccccc23)C(Cl)(Cl)Cl)c1 (stereo not drawn) | -6 | -98* | -5 | 2.6µM* | ·
O=C(CCN1C(=O)c2ccccc2S1(=O)=O)NCc1ccccc1 | · | -7 | · | 35% | -26%
COc1ccc(CCNC(=O)c2c(O)nc3c(C)cccn3c2=O)cc1OC | · | -9 | · | · | ·
CCCCSCCCNC(=O)c1ccc2c(c1)N(CC)C(=O)c1ccccc1S2=O (stereo not drawn) | 3 | -25 | -1 | 5% | 13µM*
N#Cc1c(NC(=O)C(=O)NCCCN2CCOCC2)sc2c1CCCC2 | 16 | -33 | 6 | 8% | -25%
CC1(C)CC(=O)C(Sc2ccccc2[N+](=O)[O-])=C(O)C1 | -4 | 7 | -2 | -10% | 3%
COc1ccc2[nH]c(-c3ccccc3)cc2c1 | 88* | -36 | 74* | -43% | -14%
COC(=O)c1ccc(OC(=O)c2ccco2)cc1 | -9 | 32 | 1 | 0% | 27%
Cc1c(C(=O)Nc2cccc(-c3nc4ccccc4s3)c2)oc2ccccc12 | · | 50 | · | · | ·
SMILES | Shiga toxin inh | HCMV antiviral | CHX counter | Pf growth 96h | Pf growth 48h
Cc1nnc(NC(=O)c2cccc(Br)c2)s1 | -9 | 81 | 1 | 17% | ·
Oc1ccc(-c2cn3ccccc3n2)cc1O | -4 | 201 | 3 | 35% | ·
C[C@H]1CCC/C=C/[C@@H]2C[C@H](O)C[C@H]2[C@H](O)[C@H](S(=O)c2ccc(O)cc2)CC(=O)O1 (stereo partly drawn) | · | -99* | · | · | ·
O=C(Nc1ccc2c(c1)OCO2)c1cccc(Cl)c1 | 107* | 36 | 49* | ? | 244%
CCOc1ccc(-c2nc(SCC(=O)Nc3ccc4c(c3)OCO4)c(-c3ccc(F)cc3)[nH]2)cc1 | · | -14 | · | · | ·
CCOc1cc(NC(=S)NCCCN2CCOCC2)c(OCC)cc1NC(=O)c1ccc(C)cc1 | -4 | -4 | -1 | 43% | 61%
